An excerpt weighted towards active compounds, which were near 10% of everything screened.
GPT2 inh: Primary qHTS assay for inhibitors of Glutamate pyruvate transaminase 2 (GPT2) | Recombinant GPT2, coupled pyruvate oxidase/HRP Amplex Red fluorescence | Potency, µM (top dose mostly 57.7 µM), for the others: at the highest dose activity change, negative = inhibition, usual class: inhibitors | 0.25% of 100,000 active; also: % is scaled to controls: 0 for no effect and ±100 for the full control effect; nearly all actives have a fitted effect of over 60% in size
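Inhibition is scored from Amplex Red fluorescence generated when pyruvate oxidase and HRP act on pyruvate released by GPT2. Reactions contain 10ng/uL enzyme, 250uM a-KG and 2mM L-alanine and run 30 min at room temperature.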
Luciferase inh: Firefly luciferase inhibition profiling of diverse chemical library using quantitative high-throughput screening; Luciferin 4-monooxygenase (Photinus pyralis), P08659; purified P. pyralis luciferase, luminescence, biochemical; Potency, µM (series often up to 115 µM), usual class: inhibitors; 2.5% of 76,000 active; also: % is scaled to controls: 0 for no effect and ±100 for the full control effect; nearly all actives have a fitted effect of over 65% in size
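Cell-free enzyme assay, 10nM P. pyralis luciferase, luciferin and ATP each at 10uM. Inhibition profiled over a 6-point titration, read as luminescence.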
3T3 cytotox: Cytotoxic Profiling in NIH 3T3 Cell Line of Diverse Libraries Using Quantitative High-Throughput Screening; NIH 3T3 viability, CellTiter-Glo ATP luminescence, 48-72 h; 4.3% of 94,000 active; Potency, µM (doses to about 96.7 µM), for inactives: at the highest dose activity change, negative = cytotoxicity, usual class: inhibitors; also: % is scaled to controls: 0 for no effect and ±100 for the full control effect; nearly all actives have a fitted effect of over 55% in size
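Cytotoxicity is measured as loss of cellular ATP: NIH 3T3 cells (400/well) are exposed to compound for 48 or 72 hr at 37 °C, then CellTiter-Glo luminescence is imaged after 10 min at room temperature.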
HEK293 tox: Cytotoxic Profiling in HEK 293 Cell Line of Diverse Libraries Using Quantitative High-Throughput Screening. HEK 293 viability, ATP luminescence (CellTiter-Glo), 48-72 h. Potency, µM (highest dose often 115 µM), without a hit: at the top dose activity change, negative = cytotoxicity, actives largely listed as inhibitors. 6.6% of 94,000 active; also: % is scaled to controls: 0 for no effect and ±100 for the full control effect; nearly all actives have a fitted effect of over 60% in size
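Viability of HEK 293 cells, plated at 250 cells/well, was judged by cellular ATP after compound treatment for 48 or 72 hr. Luminescence was imaged 10 min after CellTiter-Glo addition at room temperature.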
NPR1 antag: Natriuretic polypeptide receptor (hNpr1) antagonism - Primary qHTS; Potency, µM (top dose mostly 46.3 µM), for inactives: at the top dose activity change, negative = inhibition, most hits filed as inhibitors; Atrial natriuretic peptide receptor 1 (Homo sapiens), P16066; HEK293 hNpr1 GloSensor cGMP, ANP-stimulated luminescence; 1.6% of 76,000 active; calls by dose curve; also: % is scaled to controls: 0 for no effect and ±100 for the full control effect; nearly all actives have a fitted effect of over 60% in size
Target sequence (P16066 whole entry, looked up): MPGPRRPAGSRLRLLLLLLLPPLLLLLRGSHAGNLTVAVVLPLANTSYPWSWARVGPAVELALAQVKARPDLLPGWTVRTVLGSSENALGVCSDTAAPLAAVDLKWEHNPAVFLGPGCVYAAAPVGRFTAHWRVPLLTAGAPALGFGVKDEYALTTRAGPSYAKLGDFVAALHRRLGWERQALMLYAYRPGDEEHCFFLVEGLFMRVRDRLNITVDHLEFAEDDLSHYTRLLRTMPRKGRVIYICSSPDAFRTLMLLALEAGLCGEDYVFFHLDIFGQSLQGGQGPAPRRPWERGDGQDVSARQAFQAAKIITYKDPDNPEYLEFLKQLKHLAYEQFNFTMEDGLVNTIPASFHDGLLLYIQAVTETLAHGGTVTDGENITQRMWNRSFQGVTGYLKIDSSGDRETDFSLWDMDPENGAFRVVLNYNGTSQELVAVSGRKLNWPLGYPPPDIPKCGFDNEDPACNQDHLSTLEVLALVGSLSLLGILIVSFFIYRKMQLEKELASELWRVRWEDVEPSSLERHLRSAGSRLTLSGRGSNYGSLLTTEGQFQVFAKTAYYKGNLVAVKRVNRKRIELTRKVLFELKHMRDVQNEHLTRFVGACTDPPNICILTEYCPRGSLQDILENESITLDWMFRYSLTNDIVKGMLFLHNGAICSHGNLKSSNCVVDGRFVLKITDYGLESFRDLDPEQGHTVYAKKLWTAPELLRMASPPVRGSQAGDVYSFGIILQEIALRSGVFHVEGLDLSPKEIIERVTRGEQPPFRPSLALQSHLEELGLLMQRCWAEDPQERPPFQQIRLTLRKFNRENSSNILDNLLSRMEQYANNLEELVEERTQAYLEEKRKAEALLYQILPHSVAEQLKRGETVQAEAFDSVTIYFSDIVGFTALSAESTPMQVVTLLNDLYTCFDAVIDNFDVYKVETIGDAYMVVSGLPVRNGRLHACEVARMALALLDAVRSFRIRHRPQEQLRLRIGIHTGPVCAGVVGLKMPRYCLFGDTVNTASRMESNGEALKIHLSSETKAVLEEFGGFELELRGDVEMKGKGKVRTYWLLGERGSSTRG
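HEK293 cells stably expressing human Npr1 and cGMP GloSensor pGS-40F, loaded 2 h with 2% GloSensor reagent, given compound 30 min at room temperature. Luminescence read before and 20 min after 0.1 nM hNppA.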
Npr1 antag conf: Natriuretic polypeptide receptor (hNpr1) antagonism - Confirmation; HEK293 hNpr1 cGMP GloSensor luminescence, ANP-stimulated; 76% of 1,400 active; Potency, µM (series often up to 57.6 µM), for the others: at the highest dose activity change, negative = inhibition, hits mostly inhibitors; shares compounds with NPR1 antag; calls by dose curve; also: nearly all actives have a fitted effect of over 70% in size
NPR2 antag: Natriuretic polypeptide receptor (hNpr2) antagonism - Subtype selectivity assay. shares compounds with NPR1 antag. 67% of 1,400 active. Potency, µM (series often up to 57.6 µM), inactives show top-dose activity change, negative = inhibition, most hits filed as inhibitors. HEK293 hNpr2 GloSensor cGMP luminescence, CNP-stimulated. AID 1347046, 2019; calls by dose curve; also: nearly all actives have a fitted effect of over 70% in size
FLuc counter: Natriuretic polypeptide receptor (hNpr1) antagonism - Confirmation firefly luciferase (FLuc) inhibition counterscreen; shares compounds with NPR1 antag; purified FLuc enzyme, luminescence, Km substrate; Potency, µM (series often up to 57.6 µM), for inactives: at the highest dose activity change, negative = inhibition, hits mostly inhibitors; 0.7% of 1,400 active; AID 1347047, 2019; also: 0% is about no effect
GloSensor ctrl: Natriuretic polypeptide receptor (hNpr1) antagonism - Counterscreen GloSensor control cell line; shares compounds with NPR1 antag; HEK293 GloSensor cGMP, SNP-stimulated, luminescence; Potency, µM (highest dose often 57.6 µM), inactives show top-dose activity change, negative = inhibition, hits mostly inhibitors; 69% of 1,400 active; AID 1347051, 2019; calls by dose curve; also: % is scaled to controls: 0 for no effect and ±100 for the full control effect; nearly all actives have a fitted effect of over 70% in size
Starred values were filed as active, the others as inactive; i = inactive; ? = inconclusive; nt = no result given; [ ] = remark or other dose. Unless noted, calls follow the shape of the dose curve; as a rule, active = well fitted curve in the direction sought with a large enough effect; inconclusive = small, poorly fitted or top-dose-only effect, or another doubt; inactive = no such curve, though single readings can be large; an effect the other way counts as inactive or inconclusive. Potency is read from the fitted curve at half-maximal effect.

SMILES	GPT2 inh	Luciferase inh	3T3 cytotox	HEK293 tox	NPR1 antag	Npr1 antag conf	NPR2 antag	FLuc counter	GloSensor ctrl
CCN1CC(c2ccccc2)CC2(CCN(C(=O)Nc3ccccc3)CC2)C1 (centres undefined)	-7%	i	-19%	?	-2%	nt	nt	nt	nt
CN1c2cc(C(=O)Nc3ccc(C(N)=O)cc3)ccc2C(=O)N2CCCCC21 (centres undefined)	1%	i	?	-5%	0%	nt	nt	nt	nt
Cc1ccc(OCCC2CCN(C(=O)CCCC(=O)n3nc(C)c4ccccc43)C2)cc1 (centres undefined)	i	i	?	40µM*	10µM*	11µM*	14µM*	0%	11µM*
COc1ccc(C(CC(=O)NCc2ccccc2)c2c[nH]c3ccccc23)cc1OC (centres undefined)	?	i	-12%	3%	-9%	nt	nt	nt	nt
O=C(Nc1ccc(Oc2ccccc2)cc1)O[C@@H]1CO[C@H]2[C@@H]1OC[C@@H]2NCC1CCCCC1	-5%	i	?	?	?	22µM*	17µM*	-1%	22µM*
CN(C)CCNC(=O)c1nc2nc(-c3ccccc3)c(-c3ccc(O)c(F)c3)cc2n1C	0%[88.5 µM]	i	45µM*	71µM*	22µM*	35µM*	20µM*	2%[86.2 µM]	-8%[86.2 µM]
CC(=O)N1CCN(c2nc3c(s2)CC(C(=O)Nc2cc(F)cc(F)c2)CC3)CC1 (centres undefined)	i	i	?	10µM*	10µM*	17µM*	19µM*	44%	11µM*
O=C(CN1CCCCCC1)N1CC(Oc2ccc(-c3noc(-c4ccccc4)n3)cc2)C1	2%	?	?	?	-12%	nt	nt	nt	nt
CC(=O)N1CCc2cc(S(=O)(=O)NCCCC(=O)N3CCC(CCOc4ccccc4)C3)ccc21 (centres undefined)	3%	i	?	?	5.6µM*	5.4µM*	6.1µM*	7%	4.8µM*
O=S(=O)(c1cccc(F)c1)N1CCC(OC2CCN(Cc3ccccc3)CC2)CC1	i	i	-26%	-5%	0%	nt	nt	nt	nt
COc1ccc(NC(=O)[C@@H]2C[C@@H](c3cccc(C(F)(F)F)c3)N(C)C2)cc1	-2%[88.5 µM]	i	?	?	-29%[70.6 µM]	nt	nt	nt	nt
O=C1NC2(CCN(Cc3ccc(OC(F)(F)F)cc3)C2)OCc2ccccc21 (centres undefined)	-18%	i	-18%	79µM*	?	22µM*	22µM*	2%	17µM*
CCS(=O)(=O)N1CCN(c2ccc(Nc3ncc(C(N)=O)c(NC4CC4)n3)cc2)CC1	i	nt	nt	nt	nt	nt	nt	nt	nt
COC(=O)c1cccc(NC(=S)N[C@@H]2C=C[C@@H](c3c(C)nn(-c4ccccc4[N+](=O)[O-])c3C)C2)c1	i	i	40µM*	40µM*	13µM*	19µM*	?	-8%	24µM*
CCCC(=O)N1CCC2(CC1)CC(N(Cc1ccc(F)cc1)C1CC1)CCO2 (centres undefined)	i	i	-18%	?	-25%	-25%	-5%	2%	-26%
CC(C)C(=O)N1CCC2(CC1)CC(N(Cc1ccc(F)cc1)C1CC1)CCO2 (centres undefined)	-12%	i	-24%	?	-24%	-19%	-16%	1%	-3%
CN(C)CCCCCCNC(=O)c1cccc(-c2cc(O)c3ncccc3c2)c1	i	nt	nt	nt	nt	nt	nt	nt	nt
O=C(C1CCCC1)N1CCC(CCOc2ccc(F)cc2)C1 (centres undefined)	-6%	i	?	?	?	?	?	3%	22µM*
Cc1ccc(CN2CCc3nc(C(=O)Nc4ccc(Cl)cc4)oc3CC2)cc1	3%[88.5 µM]	i	?	?	14µM*	11µM*	9.9µM*	0%[86.2 µM]	14µM*
CN(C)c1nccnc1OC1CCN(C(=O)c2ccccc2Br)C1 (centres undefined)	i	?	-15%	-1%	-10%	nt	nt	nt	nt
Cc1cccc(-n2ncc3c2CCCC3NC(=O)c2c(F)ccc(F)c2F)c1C (centres undefined)	i	i	?	-66%	5µM*	11µM*	11µM*	1%	8.6µM*
O=C1c2cnc(-c3ccncc3)nc2OCCN1Cc1ccc(F)cc1F	?	i	?	?	18µM*	31µM*	25µM*	-2%[86.2 µM]	22µM*
CSc1nccc(N2CCC3(CC2)CC(=O)N(CC(C)C)C3)n1	-29%	i	?	?	7.1µM*	6.9µM*	11µM*	-1%	5.4µM*
COC1CCCN(c2cc(-c3ccsc3)nc3c(C)noc23)C1 (centres undefined)	?	i	?	?	-1%[70.6 µM]	nt	nt	nt	nt
CCCn1cc(C(=O)NC(C)c2cnn(-c3cccc(F)c3)c2C)c(C)n1 (centres undefined)	-4%	i	-31%	?	2.8µM*	4.3µM*	6.1µM*	4%	3.1µM*
Cc1ccc(C(=O)N2CCC(n3cc(-c4nc(C5CC5)no4)nn3)C2)s1 (centres undefined)	i	i	-25%	?	16µM*	24µM*	24µM*	-2%	14µM*
Cc1ccc(C(=O)NC2CCN(C(=O)c3ccc(-c4cncnc4)cc3)CC2)cc1	i	nt	-28%	-16%	nt	nt	nt	nt	nt
